Compounds without any hit were thinned out: in the full panel of roughly 83,000, 20% have a hit.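 Cells were grown in 96-well plates and exposed to the test compound at a single concentration for 48 hours; results are reported as percent growth, with values below 10 considered active.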 Values without a mark were called inactive. Active and inactive are the calls of the source.

Holding throughout (test): NCI-60 one-dose screen, 48 h (100 = growth as untreated, 0 = no growth, -100 = all killed)
Holding throughout (conditions): 10 µM unless noted

The test system of experiment [1] is T-47D breast.
Experiment [2] relates to BT-549 breast.
The subject of experiment [3] is MDA-MB-435 melanoma.
Experiment [4] relates to SW-620 colon.
Experiment [5] concerns HCT-116 colon.
Experiment [6] deals with HCC-2998 colon.
Experiment [7] concerns KM12 colon.
Experiment [8] has as its system MCF7 breast.

Turning to `COc1ccc(CCN2C(=O)CCC3=C2CCCC3=O)cc1OC`, the growth is 104% in experiment [1]; 104% in experiment [2]; 103% in experiment [3]; 107% in experiment [4]; 100% in experiment [5]; 103% in experiment [6].

For `COc1ccc(C2=NN(C(C)=O)C(c3cccc(Nc4ccnc5cc(Cl)ccc45)c3)C2)cc1` (centres undefined), the growth in experiment [1] is 37.5%; in experiment [2], 50.4%; in experiment [3], 41.4%; in experiment [4], 74.4%; in experiment [5], 44.3%; in experiment [6], 83.1%. For the same compound, in experiment [7], the growth is 54.1%.

Turning to `CC1CN(/N=C/c2ccc([N+](=O)[O-])o2)C(=N)O1` (centres undefined), the growth was 117% in experiment [1]; 117% in experiment [2]; 100% in experiment [3]; 98.2% in experiment [4]; 95.6% in experiment [5]; 98.3% in experiment [6]. Besides, in experiment [7], the growth was 91.7%.

As for `C=CCN(/C=C/CN(CC=C)CC=C)CC=C`, the growth is 101% in experiment [1]; 100% in experiment [2]; 105% in experiment [3]; 102% in experiment [4]; 102% in experiment [5]; 110% in experiment [6]. Also, in experiment [7], the growth is 105%.

For the compound `Nc1ccc2c(c1Br)Cc1ccccc1-2`, the growth in experiment [1] is 87.8%; in experiment [2], 89%; in experiment [3] it was 110%; in experiment [4], 98.1%; in experiment [5], 98.2%; in experiment [6], 99.1%. Besides, the growth in experiment [7] was 103%.

Consider `COc1ccc2c(c1)CC[C@@H]1[C@@H]2CC[C@]2(C)[C@@H](O)C(=O)C[C@@H]12`, for which the growth was 106% in experiment [1]; 103% in experiment [2]; 102% in experiment [3]; 105% in experiment [4]; 129% in experiment [8]; 99.7% in experiment [5]. Besides, the growth in experiment [7] was 110%.

`CC(NC(N)=S)c1ccccc1` (centres undefined): the growth in experiment [1] was 89.6%; in experiment [2] it was 118%; in experiment [3], 106%; in experiment [4], 98.7%; in experiment [8] it was 94.5%; in experiment [5], 107%. The growth in experiment [7] was 104%.

Turning to `CC(C)N(Cc1ccccc1)c1c(S)ssc1=S`, the growth in experiment [1] was 18.2%; in experiment [2] it was -4.86% (active); in experiment [3], 11.8%; in experiment [4] it was 9.47% (active); in experiment [5] it was 5.93% (active); in experiment [6], 24.8%. The growth in experiment [7] was 11.5%.

On to `COc1ccc(Cl)cc1Nc1nc(C(F)(F)F)ccc1C(=O)N/N=C/c1c(Cl)cccc1Cl`, for which the growth in experiment [1] was 42.2%; in experiment [2] it was 48.6%; in experiment [3], 62.7%; in experiment [4] it was 36.9%; in experiment [5] it was 51.4%; in experiment [6] it was 63.5%. Besides, the growth in experiment [7] was 52.7%.

Consider `FC(F)(F)c1ccc(-c2cnc(-c3nn[nH]n3)nc2NC2CCCCCC2)cc1`, for which the growth in experiment [1] was 46.9% [50 µM]; in experiment [2] it was 50.8% [50 µM]; in experiment [3] it was 43.1% [50 µM]; in experiment [4], 41.2% [50 µM]; in experiment [5], 33.3% [50 µM]; in experiment [6] it was 60.6% [50 µM]. In addition, the growth in experiment [7] is 41.5% [50 µM].

Consider `CC[C@@H](c1ccc(O)c(O)c1)[C@@H](CC)c1ccc(O)c(O)c1`, for which the growth is -8.01% (active) in experiment [1]; 98% in experiment [2]; 62.9% in experiment [3]; 5.74% (active) in experiment [4]; 9.12% (active) in experiment [5]; 103% in experiment [6]. In addition, the growth in experiment [7] is 102%.

As for `C[C@@H]1C[C@@H]([C@@H](CC2CC(=O)NC(=O)C2)OC(=O)CC(=O)c2ccccc2)C(=O)[C@@H](C)C1`, the growth is -2.63% (active) in experiment [1]; 14.6% in experiment [2]; 11.6% in experiment [3]; 15.1% in experiment [4]; 14.7% in experiment [8]; 5.68% (active) in experiment [5]. Besides, in experiment [7], the growth is 12%.

Turning to `CC(=O)c1ccc(NS(=O)(=O)c2ccc([N+](=O)[O-])cc2)cc1`, the growth is 86.3% in experiment [1]; 102% in experiment [2]; 122% in experiment [3]; 108% in experiment [4]; 99.3% in experiment [8]; 102% in experiment [5]. Also, in experiment [7], the growth is 111%.

As for `COc1ccc(CNC(=O)c2c(C)n([O-])c3cc(F)c(F)cc3[n+]2=O)cc1`, the growth was 67.8% in experiment [1]; 80.3% in experiment [2]; 106% in experiment [3]; 71.1% in experiment [4]; 97.8% in experiment [5]; -73.5% (active) in experiment [6]. In addition, in experiment [7], the growth was 96.1%.

As for `COc1cc(/C=C/c2cc(/C=C/c3ccc(O)c(OC)c3)n(C(=O)c3ccc(Cl)cc3)n2)ccc1O`, the growth in experiment [1] is 11.2%; in experiment [3], -45.2% (active); in experiment [4], 16.4%; in experiment [8], 20.1%; in experiment [5], 0.953% (active); in experiment [6], 52%. Further, in experiment [7], the growth is 10.8%.

Consider `O=c1sc2ncnc3ncn1c32`, for which the growth in experiment [1] was 34.5%; in experiment [3], 29.5%; in experiment [4], 73.1%; in experiment [8], 22.4%; in experiment [5], 50.9%; in experiment [6], 79.5%. The growth in experiment [7] is 70%.

As for `NC(=N\N=C/Cc1ccccc1)/C(N)=N\N=C\Cc1ccccc1`, the growth in experiment [1] was 91.7%; in experiment [2] it was 104%; in experiment [3] it was 107%; in experiment [4] it was 104%; in experiment [5], 108%; in experiment [7], 104%.

Regarding `COc1cc(/C=C/c2cc(/C=C/c3ccc(O)c(OC)c3)n(C(=O)Cc3ccccc3)n2)ccc1O`, the growth in experiment [1] is -7.75% (active); in experiment [3] it was -10.2% (active); in experiment [4], 4.63% (active); in experiment [8], -0.783% (active); in experiment [5] it was 1.23% (active); in experiment [6] it was 17.2%. Moreover, in experiment [7], the growth was 9.39% (active).

Source of the values: PubChem BioAssay (NCI).
